# Results from PubChem BioAssay.
# Active and inactive are the calls of the source.
# How the values were obtained:
# [1] = system: Plasmodium falciparum Sir2 (PF13_0152, Sir2A); assay: pfSir2 binders on small-molecule microarrays, primary screen, biochemical, small-molecule microarray, 635 nm fluorescence (AID 1098); settings: small-molecule microarray binding, fluorescence 635 nm; higher = more signal;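 note: score merges spot fluorescence intensity with its signal-to-noise ratio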
# [2] = small-molecule microarray binders of probe aDKK1, primary screen, biochemical, biotinylated probe, 635/667 nm fluorescence (AID 1099); settings: higher = more signal;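 note: score merges 667nm spot fluorescence with signal to noise across triplicate slides; reference of the scale not given here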
# [3] = small-molecule microarray binders of probe aCHRDL2, primary screen, biochemical, biotinylated probe, 635/667 nm fluorescence (AID 1100); settings: higher = more signal
# [4] = splicing luciferase reporter signal modulators, primary screen, spliceosome inhibition project, cell-based, HEK293, splice +/- reporter (AID 1101); settings: luminescence, 24 h, higher = more signal, called active from +8 up or from −8 down;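 note: HEK293 cells carrying a splicing-competent luciferase reporter gene; test concentration not given here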
# [5] = target: Fibroblast growth factor 10 (Homo sapiens) (UniProt O15520); assay: FGF10 binders on small-molecule microarrays, primary screen, biochemical, small-molecule microarray, 635 nm fluorescence (AID 1102); settings: FGF10 binding, fluorescence 635 nm, higher = more signal
# [6] = system: glycogen synthase kinase-3 (GSK3A per assay name; protocol says GSK3B); assay: GSK3 binders on small-molecule microarrays, primary screen, biochemical, small-molecule microarray, 635 nm fluorescence, GSK3A (AID 1103); settings: small-molecule microarray binding, fluorescence 635 nm; higher = more signal; note: the record names both GSK3A and GSK3B
# [7] = target: Epidermal growth factor receptor (Homo sapiens) (UniProt P00533); assay: EGFR binders on small-molecule microarrays, primary screen, biochemical, small-molecule microarray, 635 nm fluorescence (AID 1104); settings: EGFR binding, higher = more signal;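 note: score merges 667 nm emission intensity with spot signal to noise over triplicate slides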
# [8] = target: Follistatin-related protein 3 (Homo sapiens) (UniProt O95633); assay: FSTL3 binders on small-molecule microarrays, primary screen, biochemical, small-molecule microarray, 635 nm fluorescence (AID 1105); settings: FSTL3 binding, higher = more signal;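 note: score merges emission near 667 nm and signal to noise per printed spot across three slides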
# [9] = target: Dickkopf-related protein 1 (Homo sapiens) (UniProt O94907); assay: DKK1 binders on small-molecule microarrays, primary screen, biochemical, small-molecule microarray, 635 nm fluorescence scan (AID 1106); settings: DKK1 binding, higher = more signal;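 note: score merges emission near 667 nm with signal to noise over three replicate slides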
# [10] = system: Inhibin beta A chain (activin A); assay: INHBA (activin A) binders on microarrays, primary screen, biochemical, small-molecule microarray, 635 nm fluorescence scan (AID 1107); settings: small-molecule microarray binding, higher = more signal;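 note: mouse activin A protein probed at 4.33 µg/mL on printed slides; score merges bound-protein fluorescence near 667 nm with spot signal-to-noise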
# Sequence of Epidermal growth factor receptor (Homo sapiens) (P00533 whole entry, looked up): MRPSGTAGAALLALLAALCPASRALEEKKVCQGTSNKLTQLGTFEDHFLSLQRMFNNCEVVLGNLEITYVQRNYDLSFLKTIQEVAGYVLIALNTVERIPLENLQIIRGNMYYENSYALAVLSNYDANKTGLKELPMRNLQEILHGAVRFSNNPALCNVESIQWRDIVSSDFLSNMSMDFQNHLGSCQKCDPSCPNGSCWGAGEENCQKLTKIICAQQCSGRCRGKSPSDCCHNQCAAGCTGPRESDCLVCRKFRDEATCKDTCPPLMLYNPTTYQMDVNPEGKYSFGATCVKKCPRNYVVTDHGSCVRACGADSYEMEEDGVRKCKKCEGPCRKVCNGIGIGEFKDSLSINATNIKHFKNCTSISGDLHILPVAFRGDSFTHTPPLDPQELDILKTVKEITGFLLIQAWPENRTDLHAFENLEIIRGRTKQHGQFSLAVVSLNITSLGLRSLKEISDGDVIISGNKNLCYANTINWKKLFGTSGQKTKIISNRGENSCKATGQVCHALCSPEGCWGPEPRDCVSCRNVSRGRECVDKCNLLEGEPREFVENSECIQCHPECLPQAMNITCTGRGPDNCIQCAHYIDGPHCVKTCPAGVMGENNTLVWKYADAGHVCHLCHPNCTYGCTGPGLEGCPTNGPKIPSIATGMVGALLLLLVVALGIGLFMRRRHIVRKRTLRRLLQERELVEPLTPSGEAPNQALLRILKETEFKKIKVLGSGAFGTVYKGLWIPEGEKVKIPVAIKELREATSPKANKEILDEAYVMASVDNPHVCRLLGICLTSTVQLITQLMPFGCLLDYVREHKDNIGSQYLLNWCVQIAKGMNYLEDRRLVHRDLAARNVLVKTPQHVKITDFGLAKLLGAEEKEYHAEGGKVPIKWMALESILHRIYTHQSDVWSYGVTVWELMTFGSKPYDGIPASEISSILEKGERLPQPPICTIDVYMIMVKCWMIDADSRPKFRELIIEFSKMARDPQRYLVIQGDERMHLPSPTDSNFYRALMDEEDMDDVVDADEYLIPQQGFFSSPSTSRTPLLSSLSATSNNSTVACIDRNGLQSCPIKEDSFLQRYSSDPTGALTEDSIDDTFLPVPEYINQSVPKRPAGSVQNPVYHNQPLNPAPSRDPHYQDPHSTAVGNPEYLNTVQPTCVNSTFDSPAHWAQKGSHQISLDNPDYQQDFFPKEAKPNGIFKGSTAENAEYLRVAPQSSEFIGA
# Sequence of Fibroblast growth factor 10 (Homo sapiens) (O15520 whole entry, looked up): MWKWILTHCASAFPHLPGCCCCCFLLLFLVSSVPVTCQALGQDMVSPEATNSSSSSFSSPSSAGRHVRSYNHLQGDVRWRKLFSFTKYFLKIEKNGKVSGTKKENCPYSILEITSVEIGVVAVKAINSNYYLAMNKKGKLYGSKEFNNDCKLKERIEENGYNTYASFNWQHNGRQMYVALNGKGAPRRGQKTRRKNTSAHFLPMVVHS
# Sequence of Dickkopf-related protein 1 (Homo sapiens) (O94907 whole entry, looked up): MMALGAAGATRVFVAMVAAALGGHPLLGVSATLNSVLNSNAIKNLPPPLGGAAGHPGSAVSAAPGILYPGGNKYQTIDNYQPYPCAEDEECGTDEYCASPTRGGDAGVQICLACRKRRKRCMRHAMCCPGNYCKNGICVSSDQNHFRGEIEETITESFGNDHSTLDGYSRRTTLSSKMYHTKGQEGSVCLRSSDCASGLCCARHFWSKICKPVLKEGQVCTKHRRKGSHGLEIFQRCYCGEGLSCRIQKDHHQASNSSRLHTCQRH
# Sequence of Follistatin-related protein 3 (Homo sapiens) (O95633 whole entry, looked up): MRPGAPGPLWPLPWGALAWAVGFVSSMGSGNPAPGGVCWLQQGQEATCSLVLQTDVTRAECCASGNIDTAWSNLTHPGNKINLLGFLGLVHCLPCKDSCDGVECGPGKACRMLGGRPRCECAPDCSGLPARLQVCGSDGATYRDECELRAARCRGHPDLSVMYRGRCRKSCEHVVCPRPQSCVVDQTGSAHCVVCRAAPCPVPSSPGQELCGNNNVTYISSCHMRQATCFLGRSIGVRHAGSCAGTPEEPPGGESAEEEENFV
SMILES,composite z-score [1],composite z-score [2],composite z-score [3],z-score [4],composite z-score [5],composite z-score [6],composite z-score [7],composite z-score [8],composite z-score [9],composite z-score [10]
O=S(=O)(NCCCO)c1ccc(Br)cc1,0.373,0.101,0.248,-1.03 (inactive),0.568,0.309,0.598,0.175,-0.0155,0.363
O=C1OCC=C[C@H]2OC34C=CCN(CCN5CCOCC5)C(=O)[C@H]3N(CCCCCCO)C(=O)[C@@H]4[C@@H]12 (stereo not given in full),1.18,-0.148,0.251,0.364 (inactive),-0.231,-0.162,-0.0057,0.376,0.0105,1.35
COC(=O)[C@@]1(Cc2ccc(F)cc2)[C@H]2c3cc(C(=O)N(C)C)n(CCc4c[nH]c5ccc(OC)cc45)c3C[C@H]2CN1C(=O)c1ccccc1,-0.138,1.76,1.31,-2.71 (inactive),-0.162,0.27,-0.446,-0.108,-1.73,0.812
COCCOC(=O)N1C(=O)[C@@]2(c3ccccc31)[C@H](C(=O)N1CCCCCCC1)[C@H]1C(=O)O[C@H](c3ccccc3)[C@H](c3ccccc3)N1[C@@H]2c1ccccc1OCCO,1.72,2.76,1.66,-0.0563 (inactive),1.09,1.29,1,1.52,1.5,2.02
Cc1cc(C)c(C(O)C2C=CC3C(=O)NC(=O)C3N2Nc2ccccn2)c(C)c1 (stereo not given),-0.0405,0.118,0.862,1.43 (inactive),0.158,0.22,-0.373,0.547,-0.669,0.838
COc1ccc([Si](C)(C)[C@H]2[C@H](CC(=O)N3Cc4ccccc4C[C@H]3CO)O[C@@]3(C(=O)N(Cc4cccc(I)c4)c4ccccc43)[C@@H]2C)cc1,0.391,-0.29,-0.162,-1.73 (inactive),1.15,0.346,1.4,1.36,1.57,1.76
COc1ccc([Si](C)(C)[C@H]2[C@H](CC(=O)N(CCO)Cc3ccccc3)O[C@@]3(C(=O)N(Cc4cccc(N5C(=O)c6cccc7cccc5c67)c4)c4ccccc43)[C@@H]2C)cc1,0.803,-0.534,0.0901,-2.5 (inactive),0.158,0.0107,0.148,0.303,0.491,0.9
CC(C)(C)OC(=O)CC[C@]1(C(=O)NCC(O)CO)N=C(c2ccc(OCCCO)cc2)O[C@H]1c1ccccc1CN=[N+]=[N-] (stereo not given in full),0.982,1.27,1.33,0.121 (inactive),1.5,0.554,-0.256,0.676,-0.0583,0.487
COc1ccc(CCNC(=O)[C@@]2(C)c3ccccc3C(=O)N(Cc3ccccc3)[C@H]2c2ccc(CO)cc2)cc1,1.49,0.28,0.376,-0.278 (inactive),1.26,0.707,0.433,1.43,0.548,0.684
COCCCNC(=O)[C@]1(Cc2ccccc2N=[N+]=[N-])N=C(c2ccc(OCCCO)cc2)O[C@@H]1c1ccccc1CN=[N+]=[N-],1.09,1.2,1.01,-0.4 (inactive),1.26,0.644,0.504,0.912,0.318,0.928
CN(C)CCCCNC(=O)[C@@H]1C[C@@H]2C(=O)N[C@@H](CCCCN)C(=O)N2[C@@H]1c1cccc(OCCO)c1,1.9,0.123,0.74,-0.239 (inactive),-0.383,0.0265,-1.22,-0.795,-0.988,0.0049
Cc1c(NC(=O)/C(C#N)=C/C=C/c2ccccc2)c(=O)n(-c2ccccc2)n1C,0.504,-0.0814,-0.366,0.777 (inactive),-0.0134,0.234,0.513,0.573,0.425,0.772
CN(C)CCCC[C@@H]1NC(=O)[C@@H]2C[C@H](C(=O)NCCCCCN)[C@H](c3ccc(O)cc3)N2C1=O,0.016,0.442,0.916,-0.159 (inactive),-0.008,0.31,-0.912,-1.25,-0.722,-0.273
C=CCCN(CC#C[C@H]1Oc2ccccc2S(=O)(=O)N2CCC[C@@H]12)S(=O)(=O)c1ccc(C)cc1,0.327,-0.342,-0.289,3.09 (inactive),0.371,0.0464,0.185,0.485,0.435,1.45
C=CCN1C(=O)[C@]2(COC(c3ccc(OCCCO)cc3)=N2)Cc2ccccc21,1.31,0.16,0.946,-0.556 (inactive),0.261,0.678,0.145,0.232,-0.169,1.13
[N-]=[N+]=NCc1ccccc1C[C@]1(C(=O)N2CCOCC2)N=C(c2ccc(OCCCO)cc2)O[C@H]1c1ccccc1,0.947,0.102,0.904,-1.18 (inactive),1.39,0.551,-0.458,0.223,-0.774,0.275
O=C1C2C=CC(C(O)C3CC=CCC3)N(n3cnnc3)C2C(=O)N1Cc1ccccc1 (stereo not given),0.213,-0.3,0.348,0.276 (inactive),-0.644,-0.406,-1.64,-1,-0.746,0.672
O=C1C2C=CC(C(O)c3ccc(Br)cc3)N(n3cnnc3)C2C(=O)N1Cc1ccccc1 (stereo not given),1.11,0.578,0.479,0.696 (inactive),0.946,1.07,0.406,0.819,0.0363,-0.0003
COc1ccc([Si](C)(C)[C@H]2[C@H](CCO)O[C@@]3(C(=O)N(Cc4ccccc4)c4ccc(N5C(=O)COc6ccccc65)cc43)[C@@H]2C)cc1,1.12,0.0649,0.521,-1.56 (inactive),0.305,-0.965,-0.5,-0.207,-0.214,0.241
COCCOC(=O)N1C(=O)[C@@]2(c3cc(C#Cc4ccc(OC)cc4)ccc31)[C@H](C(N)=O)[C@H]1C(=O)O[C@H](c3ccccc3)[C@H](c3ccccc3)N1[C@@H]2c1ccc(O)cc1,0.356,-0.76,-0.318,-0.298 (inactive),-1.67,-1.53,-1.67,-1.95,-2.42,-0.115
CN1C(=O)C2C(C1=O)C1C=C(c3ccc(CO)cc3)C2C(C2CC2)N1Cc1sc2ccccc2c1Cl (stereo not given),0.924,-0.197,0.82,0.254 (inactive),1.25,1.33,0.291,0.989,0.473,0.74
Cc1ccc(S[C@]2(C(=O)NCC(F)(F)F)CC(=O)N(C3Cc4ccccc4C3)[C@@H]2c2ccc(CO)cc2I)cc1,1.08,0.599,1.19,-0.426 (inactive),-1.02,-1.3,-1.51,-1,-2.11,0.554
